Results published in PubChem BioAssay (NCI).
This is part of a sample that, as a whole, favours compounds with a hit. Of some 79,000 tested, about 15% had one in any assay. Unmarked numbers belong to inactive results. The source made the active and inactive calls. No stated cut-off is given here; in the data, active means growth inhibition above about 70%; inactive means the rest.

Key:
[1] = NCI Yeast Anticancer Drug Screen. Data for the rad50 strain (AID 155);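 further: 0% = growth of vehicle-only cultures of the same strain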; settings: S. cerevisiae rad50 strain growth inhibition, hits give high values
Outline: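 Compounds were tested on a yeast strain with an engineered DNA damage repair alteration; the reported value is growth inhibition normalised to vehicle treatment.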

[2] = NCI Yeast Anticancer Drug Screen. Data for the mec2-1 strain (AID 157); settings: S. cerevisiae mec2-1 strain, hits give high values
Outline: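 mec2-1 yeast strain, carrying an alteration in DNA damage repair or cell cycle control, was exposed to compounds; growth inhibition was measured relative to vehicle-treated controls.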

[3] = NCI Yeast Anticancer Drug Screen. Data for the sgs1 mgt1 strain (AID 161);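 further: 0% = growth of cultures given vehicle only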; settings: S. cerevisiae sgs1 mgt1 strain, hits give high values
Outline: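 Percent growth inhibition was derived by comparing compound-exposed mutant yeast with vehicle-exposed cultures. The strain carries alterations in DNA damage repair.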

[4] = NCI Yeast Anticancer Drug Screen. Data for the cln2 rad14 strain (AID 165);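 further: 0% = growth equal to vehicle treated cultures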; settings: S. cerevisiae cln2 rad14 strain, hits give high values
Outline: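 Yeast carrying cln2 and rad14 alterations (cell cycle control and DNA damage repair) were exposed to compounds. Growth inhibition was measured against vehicle-treated controls.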

[5] = NCI Yeast Anticancer Drug Screen. Data for the bub3 strain (AID 167); settings: S. cerevisiae bub3 mutant strain, hits give high values
Outline: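 Growth of a checkpoint-deficient yeast mutant is measured after compound exposure. Values represent inhibition relative to vehicle.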

[6] = NCI Yeast Anticancer Drug Screen. Data for the mlh1 rad18 strain (AID 175); settings: S. cerevisiae mlh1 rad18 strain growth inhibition, hits give high values
Outline: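 Growth inhibition of the yeast strain was measured after compound exposure and expressed relative to vehicle-treated controls. The strain carries defined defects in DNA damage repair.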

[7] = at 5.0 µM (retest, dose inferred, filed as 0.5)
[8] = at 50.0 µM (retest, dose inferred, filed as 5.0)

| Structure (SMILES) | growth inhibition [1, 7] | growth inhibition [1, 8] | growth inhibition ([1]; at 50.0 µM) | growth inhibition [2, 7] | growth inhibition [2, 8] | growth inhibition ([2]; at 50.0 µM) | growth inhibition [3, 7] | growth inhibition [3, 8] | growth inhibition ([3]; at 50.0 µM) | growth inhibition [4, 7] | growth inhibition [4, 8] | growth inhibition ([4]; at 50.0 µM) | growth inhibition [5, 7] | growth inhibition [5, 8] | growth inhibition ([5]; at 50.0 µM) | growth inhibition [6, 7] | growth inhibition [6, 8] | growth inhibition ([6]; at 50.0 µM) |
| --- | --- | --- | --- | --- | --- | --- | --- | --- | --- | --- | --- | --- | --- | --- | --- | --- | --- | --- |
| c1csc(CNCc2cccs2)c1 | -3% | -5% | -13.9% | -2% | 1% | 1.45% | -1% | -5% | -1.2% | -4% | -4% | -23.4% | -1% | -5% | 1.3% | 0% | -7% | 37.3% |
| CCOc1c(N=Nc2ccc(Cl)cc2)c(-c2ccccc2)nn1C(=S)S | 4% | 91% (active) | 95.3% (active) | 2% | 89% (active) | 95.6% (active) | 8% | 92% (active) | 92% (active) | 5% | 92% (active) | 91.5% (active) | 0% | 94% (active) | 92.8% (active) | 2% | 91% (active) | 94.4% (active) |
| COC(C)(C)[C@@H]1CCCN1C1=C(C)C(=O)OC1 | 97% (active) | 99% (active) | 46.6% | 85% (active) | 99% (active) | 69.3% | 61% | 99% (active) | 78.5% (active) | 43% | 99% (active) | 24.6% | 89% (active) | 99% (active) | 46.6% | 90% (active) | 99% (active) | 75.8% (active) |
| CC(CC(C)[C@H]1CCC2[C@H]3C(CC[C@@]21C)[C@@]1(C)CCC(O)C[C@H]1C[C@@H]3O)C(=O)O (stereo not given in full) | 10% | 97% (active) | 98.4% (active) | -7% | 98% (active) | 97.5% (active) | -4% | 97% (active) | 98.7% (active) | -4% | 99% (active) | 97.1% (active) | -20% | 98% (active) | 99% (active) | 14% | 98% (active) | 98.2% (active) |
| O=C1CN(Cc2ccc(Cl)cc2)CC(=O)N2Cc3ccccc3CN12 | 4% | -3% | -16.2% | -4% | -6% | -13.8% | 4% | -13% | -13.2% | -2% | 1% | 5.1% | 6% | 6% | 64.2% | -4% | -3% | -11% |
| Cn1sc2ccccc2c1=S | -112% | 98% (active) | 99.6% (active) | -39% | 99% (active) | 99.8% (active) | -47% | 99% (active) | 99.7% (active) | -78% | 98% (active) | 99.5% (active) | -49% | 98% (active) | 99.5% (active) | -95% | 98% (active) | 99.7% (active) |
| CC1(C)[C@@H]2CC[C@]1(C)[C@@H](OC(=O)CSC#N)C2 | 92% (active) | 99% (active) | 99.4% (active) | 74% (active) | 100% (active) | 99.6% (active) | 98% (active) | 100% (active) | 99.3% (active) | 24% | 99% (active) | 98.8% (active) | 95% (active) | 100% (active) | 99.6% (active) | 75% (active) | 99% (active) | 99.2% (active) |
| C/C(=N\NC(=S)Nc1ccc(C)cc1)c1nc2ncccc2[nH]1 | -9% | 84% (active) | 73.8% (active) | -6% | 88% (active) | 66.2% | 0% | 84% (active) | 66.3% | -36% | 91% (active) | 64.5% | -21% | 97% (active) | 71.5% (active) | 4% | 91% (active) | 50.9% |
| COC1OC(=O)CC1C1CC=C2C3CCC4CC(O)CCC4(C)C3CCC21C (stereo not given) | 1% | 44% | 83.3% (active) | 3% | 85% (active) | 74.4% (active) | -22% | 86% (active) | 95% (active) | -8% | 77% (active) | 62.6% | -9% | 73% (active) | 64.8% | -5% | 92% (active) | 88.4% (active) |
| c1ccc2c(c1)N=c1ccccc1=P21c2ccccc2Nc2ccccc21 | 89% (active) | 99% (active) | 87.3% (active) | 93% (active) | 99% (active) | 90.9% (active) | 84% (active) | 99% (active) | 87.8% (active) | 85% (active) | 99% (active) | 89.5% (active) | 97% (active) | 99% (active) | 89.8% (active) | 92% (active) | 99% (active) | 83.2% (active) |
| O=C(O)Cc1cccc2c(=O)c3cccc([N+](=O)[O-])c3[nH]c12 | 32% | 87% (active) | 74.6% (active) | 24% | 83% (active) | 58% | 24% | 60% | 53.1% | 28% | 79% (active) | 65% | 22% | 85% (active) | 45.5% | 28% | 86% (active) | 69.8% |
| O=[N+]([O-])c1cc(C(F)(F)F)ccc1SSc1ccc(C(F)(F)F)cc1[N+](=O)[O-] | 45% | 86% (active) | 60.9% | 39% | 88% (active) | 50% | 42% | 93% (active) | 68.5% | 42% | 64% | 54.7% | 42% | 92% (active) | 66.7% | 59% | 88% (active) | 58.4% |
| CCCC(CC)c1c(O)c(O)c(C(CC)CCC)c(C(CC)CCC)c1C(CC)CCC (stereo not given) | 4% | 76% (active) | 95.5% (active) | -12% | 52% | 97.3% (active) | -10% | 76% (active) | 97.9% (active) | 18% | 72% (active) | 97.7% (active) | -1% | 59% | 97.2% (active) | -13% | 87% (active) | 96% (active) |
| C#CC(CC)(CC)NC(=O)NC(C)(C)C | 0% | -18% | 2.1% | -26% | -25% | 0.85% | -11% | -1% | 35.5% | 2% | 23% | -1.85% | -19% | -17% | 28.4% | -21% | -59% | 2.3% |
| ClC1c2ccccc2Cc2cccnc21 (stereo not given) | 21% | 85% (active) | 75.3% (active) | 11% | 24% | 11.8% | 10% | 59% | 12.2% | 4% | 22% | -5.1% | 7% | 48% | -6.6% | 8% | 76% (active) | 23.5% |
| CC1=CCCc2c1cc1ccc3cccc4ccc2c1c34 | 8% | -6% | 49.5% | -7% | -8% | 79.7% (active) | -4% | 16% | 94.2% (active) | -2% | -8% | 28.1% | -5% | -10% | 91.2% (active) | -11% | -6% | 89.8% (active) |
| C1CCC(C2CCC(N3CCCCC3)CC2)CC1 (stereo not given) | 60% | 78% (active) | 85% (active) | 45% | 77% (active) | 51.4% | 58% | 86% (active) | 82.3% (active) | 63% | 62% | 75.6% (active) | 63% | 84% (active) | 72.8% (active) | 67% | 87% (active) | 79.4% (active) |
| CN(C)CC(C)(CN(C)C)C(=O)/C=C/c1ccc(Cl)c(Cl)c1 | 27% | 98% (active) | 99.7% (active) | 18% | 99% (active) | 99.8% (active) | 38% | 98% (active) | 99.8% (active) | 13% | 99% (active) | 99% (active) | 12% | 100% (active) | 99.5% (active) | 41% | 99% (active) | 99.6% (active) |
| CCCCN(CCCC)CC(O)c1cc(-c2ccc(Cl)cc2)nc2c(C)cccc12 (stereo not given) | 0% | 94% (active) | 98% (active) | 2% | 95% (active) | 97.3% (active) | 19% | 96% (active) | 98.4% (active) | -4% | 91% (active) | 95.8% (active) | -7% | 94% (active) | 89.8% (active) | 7% | 95% (active) | 95.9% (active) |
| c1ccc(C2CC(c3ccc4ccccc4c3)=Nc3ccccc3S2)cc1 (stereo not given) | 0% | 40% | 76.8% (active) | -4% | 72% (active) | 50.6% | 8% | 78% (active) | 80.8% (active) | -11% | 19% | 69.5% | 21% | 91% (active) | 96.5% (active) | 3% | 76% (active) | 88.1% (active) |
| Clc1nc2ccccc2nc1N1CCCCCC1 | 0% | 90% (active) | -17.5% | 2% | 96% (active) | -7.05% | 1% | 72% (active) | 25.6% | -5% | 74% (active) | -21.4% | 9% | 93% (active) | 76% (active) | 2% | 85% (active) | 5.2% |
| O=C1c2ccccc2C(=O)c2sc(Nc3cc(Cl)ccc3Cl)nc21 | 58% | 98% (active) | 82.3% (active) | 72% (active) | 99% (active) | 88.2% (active) | 67% | 99% (active) | 88.3% (active) | 52% | 97% (active) | 86.5% (active) | 87% (active) | 98% (active) | 83.8% (active) | 63% | 98% (active) | 90.5% (active) |
| CC(C)(CN1CCCCC1)C(=O)CC(SCCS(=O)(=O)O)c1ccc(Cl)c(Cl)c1 (stereo not given) | 62% | 97% (active) | 95.8% (active) | 33% | 97% (active) | 94% (active) | 33% | 95% (active) | 97.4% (active) | 38% | 98% (active) | 88.2% (active) | 58% | 99% (active) | 98% (active) | 41% | 97% (active) | 97% (active) |
| NC(=S)N/N=C1\NC(=O)/C(=C/c2ccc3c(c2)OCO3)S1 | 16% | 12% | -45.6% | 15% | 20% | -40.6% | 13% | 13% | -13.3% | 16% | 11% | -13.9% | 9% | 31% | 0.7% | 14% | 18% | -14% |
| COC(=O)CCC(=O)c1ccc2c(c1)CC1(Cc3ccccc3C1)C2 | 20% | 29% | 14.4% | 24% | 21% | 3.85% | 24% | 46% | 15.3% | 14% | 8% | 17.6% | 25% | 44% | 41.4% | 29% | 30% | 12.1% |
